Experimental data as given in patent US20090232783, “Method for Regulating Production of Hemoglobin Beta Chains” (published 2009).

biological target: Nuclear ferritin-H (K562 nuclear extract, crude or heat/proteinase K enriched) (Homo sapiens, UniProt P02794 P02794:2-183); assay: competition; 20-fold greater competitor concentration than wt needed for 50% inhibition; 1000-fold vs 50-fold excess; conditions: protein: extract; dsDNA, one strand shown
Method: Gel mobility shift assays. Gel retardation assays (i.e., gel shifts) were used to determine DNA binding of the extract proteins to the Rsa I (95 bp) fragment and synthetic oligonucleotides (Berg et al., (1989) Nucleic Acids Res 17, 8833-52; Fried & Crothers (1981) Nucleic Acids Res 9, 6505-25). Each reaction contained 0.5-2 ng of DNA, 1.0-5.0 ug of extract protein, 1.0-5.0 ug of poly dI:poly dC, 100 mM KCl, and binding buffer (Berg et al., (1989) Nucleic Acids Res 17, 8833-52). Unlabeled competitor oligonucleotides ranged from 15- to 2000-fold molar excess and were included in the reaction mixture with the probe before adding protein. Gels used for retardation assays were 4%, 5%, or 6% acrylamide and the running buffer was low ionic strength TAE (Berg et al., (1989) Nucleic Acids Res 17, 8833-52).
Definition of the binding site with competition gel shifts. To further localize the binding of ferritin, the 37 bp oligonucleotide was mutated in different places, replacing six nucleotides at a time with all A's, all C's, or all G's, with complementary nucleotide replacements in the opposing strand (FIG. 4A). A competition gel shift assay was done with the partially purified protein from heated K562 nuclear extract, in which each of the unlabeled mutant oligos as well as the native sequence was competed against the 32-P-labeled native sequence for binding.

Sequence | binding signal [fold]
AACTCCTAAGCAAAAAACAGAAGAGCCAAGGACAGGT | 20
